# Assay results published in PubChem BioAssay (NCI).
# The panel holds about 83,000 compounds, 20% with a hit somewhere; the sample as a whole holds those more often.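 Percent growth is the endpoint: 0 to 100 indicates growth inhibition (40 means 60% inhibition), 0 means no net growth, and negative values indicate cell death.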 Activity calls are given as the source filed them.
# Test system: OVCAR-8 ovarian
# Assay: NCI-60 one-dose screen, 48 h (100 = growth as untreated, 0 = no growth, -100 = all killed)
# Conditions: 10 µM unless noted
# Description: Growth inhibition of the OVCAR-8 human tumor cell line is measured as a screen for anti-cancer activity. Cells are grown in 96 well plates and exposed to the test compound for 48 hours. Compounds are tested at a single concentration, which is 10^-5 M for most compounds. The reported endpoint is percent growth (GI% or GIPRCNT), where numbers from 0 - 100% represent growth inhibition, and numbers from -100% - 0 represent cell death. For example, a value of 40 represents 60% growth inhibition. A value of 0 means no net growth occurred over the course of the experiment. A value of -40 indicates 40% of cells at the beginning of the experiment died by the end of the experiment. A value of -100 means all cells are dead at the end of the experiment.
# NCI-60 Human Tumor Cell Lines Screen was performed using the standard one-dose NCI protocol, which is described in more detail at https://dtp.cancer.gov/discovery_development/nci-60/default.htm.
# Compounds with GIPRCNT values below 10 were considered active. Activity score was based on GIPRCNT using the following formula: […]
# Score is 0 for GIPRCNT values of 100 or above, 50 for GIPRCNT values of 0, and 100 for GIPRCNT values of -100.
row,Compound,growth
1,O=[N+]([O-])c1cc([N+](=O)[O-])c(N2CCCC2)cc1NN=C(c1ccc(O)cc1)c1ccc(O)cc1,-45.4% (active)
2,Cc1cc(C)cc(S(=O)(=O)n2ccc(-c3ccc4c(c3)CCC(C)(C)O4)n2)c1,91% (inactive)
3,CSc1nc2nc3c(nc2c(=O)n1C)C(=O)c1ccccc1C3=O,-8.36% (active)
4,Nc1c(C(=O)Nc2cccc(Cl)c2)sc2nc3c(cc12)C(O)CCC3 (stereo not given),36.8% (inactive)
5,CNNc1ncnc2c1cnn2-c1ccc(S(N)(=O)=O)cc1,81.8% (inactive)
6,CN1CCC[C@@H]1CCO[C@](C)(c1ccccc1)c1ccc(Cl)cc1,88.1% (inactive)
7,C/C(=C\CCc1ccoc1)CC/C=C(\C)CCCC1COC(=O)C1 (stereo not given),95.6% (inactive)
8,c1ccc2nc(N/N=C3\CCCCC3C3CCCCC3)ccc2c1 (stereo not given),83.6% (inactive)
9,O=C(N/N=C/c1cccc([N+](=O)[O-])c1)c1ccc(Br)o1,39.4% (inactive)
10,CCOC(=O)c1sc(NC(=O)COc2cccc(/C=C3\CCc4cc(OC)ccc4C3=O)c2)nc1C,73% (inactive)
11,Oc1ccc(/C=N/Nc2nc3ccccc3s2)c(O)c1,26.6% (inactive)
12,CCN(Cc1cccc(S(=O)(=O)[O-])c1)c1ccc(C(=C2C=CC(=[N+](CC)Cc3cccc(S(=O)(=O)O)c3)C=C2)c2ccccc2S(=O)(=O)O)cc1,104% (inactive)
13,CN(C)c1ccc(-c2nc3ncc(Br)cc3o2)cc1,99.6% (inactive)
14,CCCc1n(Cc2ccc3ccccc3c2)cc[n+]1Cc1ccc2ccccc2c1,-10.6% (active)
15,O=C(O)c1ccc(CNS(=O)(=O)c2ccc3ccccc3c2)cc1,67.7% (inactive)
16,CCCCN=C(N)c1ccc(OCCSCCOc2ccc(C(N)=NCCCC)cc2)cc1,40.7% (inactive)
17,CC(=O)N1N=C(c2ccc(Nc3ccnc4cc(Cl)ccc34)cc2)CC1c1ccc(Cl)cc1 (stereo not given),66.9% (inactive)
18,Cn1cnc([N+](=O)[O-])c1Sc1nc(N)nc2nc[nH]c12,29.5% (inactive)
19,FCc1ncc(-c2ccc(C(F)(F)F)cc2)c(NC2CCCCCC2)n1,15.8% [100 µM] (inactive)
20,CCNCCCn1c2c(c3ccc(F)cc3c1=O)C(=O)c1cc(OC)cnc1-2,-15.1% (active)

row,Compound,growth
1,O=C1/C(=C/c2ccccc2Cl)CCc2ccccc21,96.7% (inactive)
2,NS(=O)(=O)c1ccc(-n2nc(-c3ccc(Br)cc3)ccc2=O)cc1,88.2% [100 µM] (inactive)
3,Clc1ccc2[nH]cc(-c3cncn3CCc3ccccc3)c2c1,32.9% (inactive)
4,COc1cc(C(=O)c2cc3c(cc2C)OCO3)cc(OC)c1OC,20.4% (inactive)
5,COc1ccc(NC(=O)c2ccc(-c3ccccc3)cc2)c(C(N)=O)c1,108% (inactive)
6,Oc1c(Cl)cc(Cl)c(Cl)c1Cc1c(O)c(Cl)cc(Cl)c1Cl,7.43% (active)
7,O=C(Nc1nc2c(C(F)(F)F)cccc2s1)c1cc(Cl)ccc1O,6.2% (active)
8,ICCC(c1ccccc1)(c1ccccc1)c1ccccc1,70.8% (inactive)
9,O=C1c2cc3c(cc2-c2c1c1ccc(Cl)cc1c(=O)n2CCCNCCO)OCO3,-64.7% (active)
10,CSc1nc(-c2ccc(O)cc2O)c2c(=O)[nH]c(Nc3ccc(S(=O)(=O)Nc4nc(C)cc(C)n4)cc3)nc2n1,107% (inactive)
11,N#Cc1c(-c2ccccc2)cc(-c2ccccc2)n(CCCC(=O)O)c1=O,51.3% (inactive)
12,C[C@H](C(=O)N[C@@H](Cc1ccc(-c2ccccc2)cc1)C(=O)NC1CC(C)(C)N(C)C(C)(C)C1)c1ccc(-c2ccccc2)c(F)c1,-46.5% (active)
13,CCc1nn2c(-c3ccc(Cl)cc3C)c(-c3cc(OC)c(OC)c(OC)c3)nc2s1,103% (inactive)
14,COc1ccc2c(c1)c(CC(=O)[Se]C)c(C)n2C(=O)c1ccc(Cl)cc1,-46.9% (active)
15,O=C1/C(=C/c2cccc(Cl)c2)CCc2ccccc21,91.1% (inactive)
16,CCSc1nc(-c2ccco2)n2nc(-c3ccco3)cc2n1,97.1% (inactive)
17,Cc1cccc2nnc(-c3ccccc3)n12,109% (inactive)
18,O=CN1N=C(c2ccc(Cl)cc2)CC1c1cccc(Nc2ccnc3cc(Cl)ccc23)c1 (stereo not given),12.6% (inactive)
19,O[N+]1=CC=CCC1=S.On1ccccc1=S.[Zn],-50.4% (active)
20,N#Cc1c(NC(=O)c2ccco2)[n+]([O-])c2ccccc2[n+]1[O-],90.3% (inactive)
